Laboratory results reported in PubChem BioAssay AID504467 (National Center for Advancing Translational Sciences (NCATS), 2011).
Out of some 330,000 compounds screened, about 7,700 (2.3%) were called active. Another 26% or so got no clear call; they are omitted. For the sample, actives were picked, then their nearest neighbours and some compounds at random. Unmarked numbers belong to inactive results. The call rests on the fitted dose curve; in most records, active means well fitted inhibition curve with a large enough effect; inconclusive means small, poorly fitted or top-dose-only effect, or effect the other way; inactive means flat fitted curve, though single readings scatter.

Assay: qHTS screen for small molecules that inhibit ELG1-dependent DNA repair in human embryonic kidney (HEK293T) cells expressing luciferase-tagged ELG1; further: nearly all actives have a fitted effect of over 55% in size
Conditions: HEK293T ELG1-luciferase reporter, luminescence, 16 h, DNA damage induced by 5-fluorouridine; series mostly up to 46.1 µM; activity change, negative = inhibition: at the top concentration
Procedure, shortened: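 Overnight (16 hr) co-exposure of 2,000 cells/well to 5-fluorouridine and compound at 37 °C preceded detection. Luciferase was quantified via ONE-Glo luminescence; loss of signal denotes inhibition.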
On the % scale 0 is the no-effect control and ±100 the full control effect; potency means the concentration at half of the fitted maximal effect.

SMILES | activity change, negative = inhibition | Potency
COc1ccccc1C(=O)OCC(=O)Nc1cccc(S(=O)(=O)NC2=NCCCCC2)c1 | -2.4% | 
CC[C@@H]1CCCCc2ccccc2[C@@H](C(=O)C[C@H](O)CC(C)=O)OC1=O | -3.84% | 
CCCCNC(=O)c1ccccc1NC(=O)C1=C(C)OCCS1 | 1.59% | 
COc1ccc(NC(=O)NCCN2CCN(c3ccc(C)cc3)CC2)c(Cl)c1 | -0.113% | 
C=CC[C@@H](CC(=O)N[C@@H](CO)Cc1ccccc1)C(=O)N[C@H](COC(=O)[C@H](CC=C)CC(=O)OC(C)(C)C)Cc1ccccc1 | 18.7% | 
O=C1COc2ccc(C(=O)COC(=O)c3cccnc3Cl)cc2N1 | 2.41% | 
Cc1nn(-c2ccccc2)c(C)c1/C=N/NC(=O)CSc1nc2ccccc2c(=O)n1-c1ccccc1 |  | 16.4 µM (active)
C[C@H](CO)N1C[C@H](C)[C@@H](CN(C)S(=O)(=O)c2ccc(F)cc2)Oc2c(NC(=O)Nc3ccccc3)cccc2C1=O | -18.3% | 
Cn1c(=O)c2c(nc(NCCNC(=O)c3ccco3)n2Cc2ccccc2F)n(C)c1=O | -4.05% | 
CCOc1cccc(NC(=O)CC#N)c1 | -2.32% | 
CCN(C(=O)CSc1nc2ccccc2n1CC)C1CCS(=O)(=O)C1 (stereo not given) | 5.4% | 
COc1ccc(CNC(=O)COC(=O)c2sccc2C)cc1OC | 10.7% | 
N#C/C(=C(/O)COc1cccc2ccccc12)c1nc2ccccc2[nH]1 | 10.5% | 
Cc1ccc(NC(=O)COc2coc(CN3CCc4ccccc4C3)cc2=O)cc1Cl | 4.56% | 
CC(C)c1ccc(S(=O)(=O)N2CCN(C(C)C(=O)NC3CCCC3)CC2)cc1 (stereo not given) | 0.179% | 
COc1ccccc1N1CCN(C(=O)Cn2nnc(-c3cccs3)n2)CC1 | -16% | 
COc1cc(C(=O)NCc2ccncc2)cc(Br)c1OCc1ccccc1 |  | 14.6 µM (active)
CC(Cc1ccccc1)C(=O)N(C)Cc1ccccc1 (stereo not given) | -7.66% | 
COC(=O)c1ccc(CN2C(=O)NC(c3ccccc3)(c3ccccc3)C2=O)o1 | 2.4% | 
Cc1ccccc1Nc1nnc(C)c(=O)[nH]1 | 1.45% | 
O=C(CN1C(=O)CCC1=O)Nc1ccc(S(=O)(=O)N2CCOCC2)cc1 | 14% | 
COc1ccccc1N1CC(C(=O)Nc2nnc(SCC(=O)NCC3CCCO3)s2)CC1=O (stereo not given) | -13.9% | 
O=C(N[C@H]1C/C=C\C(c2cccc(F)c2)N(Cc2ccccc2)C(=O)C1)OCC1c2ccccc2-c2ccccc21 (stereo not given in full) | -4.08% | 
COc1ccc(C(=O)CSc2nnc(-c3ccco3)o2)cc1 | 4.26% | 

SMILES | activity change, negative = inhibition | Potency
COC(=O)CNC(=O)c1cc(-c2ccncc2)nc2ccccc12 | 4.24% | 
COc1ccc(CCN2CNc3c(c(=O)n(C)c(=O)n3C)C2)cc1OC | -11% | 
CN1C2CCC1CC(NC(=O)c1ccc([N+](=O)[O-])cc1)C2 (stereo not given) | 2.06% | 
CN(C(=O)COC(=O)Cc1ccccc1[N+](=O)[O-])C1CCS(=O)(=O)C1 (stereo not given) | 0% | 
Cc1cc(C)n2nc(C(=O)N3CCN(Cc4ccc5c(c4)OCO5)CC3)nc2n1 | -5.43% | 
O=C(COc1ccc(S(=O)(=O)Nc2cccc(C(F)(F)F)c2)cc1)N1CCOCC1 | -4.33% | 
CC(=O)Nc1ccc(C(=O)Nc2cccc(S(=O)(=O)NC3=NCCC3)c2)cc1 | 1.78% | 
O=C(CN1C(=O)NC2(CCOc3ccccc32)C1=O)Nc1cccc([N+](=O)[O-])c1 (stereo not given) | -1.59% | 
CCCCC(CC)CNCc1cccn1CCN1CCOCC1 (stereo not given) | -7.51% | 
O=C(NCCc1ccccn1)c1cccnc1Oc1ccc(Cl)cc1 | -2.16% | 
Cc1ccccc1N1CCN(C2CCCN(C(=O)c3cn4c(C)cccc4n3)C2)CC1 (stereo not given) |  | 16.4 µM (active)
COc1ccccc1NC(=O)CSc1nnc(CNC(=O)c2ccccc2F)o1 | 0.554% | 
COc1cccc(CNS(=O)(=O)c2ccc3c(c2)N(C(C)=O)CCS3)c1 | -7.71% | 
Cc1cc(C(=O)OC(C)C(=O)Nc2cccc(S(=O)(=O)N3CCOCC3)c2)c(C)o1 (stereo not given) | -16.8% | 
CCc1[nH]nc(C(=O)N2CCCC(CO)(Cc3ccc(F)cc3F)C2)c1C (stereo not given) | 2.52% | 
COc1ccc(CN(C(=O)CSc2nnc(-c3ccc(OC)c(OC)c3)o2)c2ccc(F)cc2)cc1 |  | 16.4 µM (active)
CC[C@]1(c2ccccc2OC)C(=O)N(C(=O)OC)N1C(=O)OC | 4.37% | 
CCN(CC)S(=O)(=O)c1ccc(N2CCOCC2)c(NC(=O)c2ccc(=O)n(C)n2)c1 | 9.63% | 
CN(C)c1ccc(Nc2c3c4c(cccc4n(C)c2=O)C(=O)c2ccccc2-3)cc1 |  | 7.31 µM (active)
O=C(Nc1cccc2ccccc12)N1CCN(Cc2ccc3c(c2)OCO3)CC1 | -2.1% | 
COc1cccc(NC(=O)CN(C)C(=O)c2cc(C3CC3)nn2-c2ccccc2)c1 | -20.6% | 
COc1ccc(NC(=O)Cn2ncn3c(cc4ccccc43)c2=O)c(OC)c1OC | -9.46% | 
O=C(COC(=O)c1c2c(nc3ccccc13)/C(=C\c1cccs1)CCC2)Nc1ccccc1Cl |  | 16.4 µM (active)
CC(OC(=O)CCCc1c[nH]c2ccccc12)C(=O)Nc1ccc(S(N)(=O)=O)cc1 (stereo not given) | 3.33% | 

SMILES | activity change, negative = inhibition | Potency
Cc1csc(SCC(=O)N(c2ccccc2)C(C)C)n1 | 2.12% | 
Cc1ccc(C(=O)Nc2nnc(C3=COCCO3)o2)cc1C | 4.93% | 
CN(C)c1cc[n+](Cc2ccccc2)cc1 |  | 8.2 µM (active)
O=C(Nc1ccccc1-c1nnn(CC(=O)N2CCN(c3ccccc3)CC2)n1)c1cccs1 |  | 23.1 µM (active)
COc1cccc(C(=O)Nc2nnc(S(=O)(=O)N3CCCCC3)s2)c1 | -4.91% | 
CSc1nc(-c2ccccc2)nc(C(Cl)Cl)n1 |  | 20.6 µM (active)
CC1Cc2ccccc2N1C(=O)CSc1nnc(-c2ccc(S(=O)(=O)N3CCCCC3)cc2)o1 (stereo not given) | -1.63% | 
COc1ccc(CCN(C(=O)COc2ccccc2)c2nc(-c3ccccc3)cs2)cc1OC |  | 23.1 µM (active)
CCc1ccc(NC(=O)Cn2nnc(C(=O)NCc3ccc(OC)cc3)c2N)cc1 | 17.6% | 
CCOC(CNC(=O)C1CCN(S(=O)(=O)c2ccc3nc4c(c(C(=O)O)c3c2)CC(C)CC4)CC1)OCC (stereo not given) | 5.78% | 
COc1ccc(NC(=O)c2cccc(NC(=O)c3ccco3)c2)c(OC)c1 |  | 18.4 µM (active)
Cc1sc2ncn(CC(=O)NCCCC(=O)N(C)Cc3ccccc3)c(=O)c2c1C | -3.5% | 
Cc1noc(C)c1S(=O)(=O)N(C)C[C@H]1Oc2ccc(NC(=O)C3CC3)cc2C(=O)N([C@H](C)CO)C[C@@H]1C | 0.566% | 
Cc1ccc(N(Cc2ccc(C(=O)Nc3ccccc3C(=O)NCc3ccco3)cc2)S(C)(=O)=O)cc1C |  | 4.61 µM (active)
CCOC(=O)c1sc(NC(=O)CSc2nc3c(c(=O)n2-c2ccccc2)SCC3)c(C(=O)OCC)c1C | -7.99% | 
O=C(c1ccc(Cl)c(S(=O)(=O)N2CCCCCC2)c1)N1CCN(c2ccc(O)cc2)CC1 |  | 20.6 µM (active)
O=S(=O)(NC1CCCCC1N1CCN(c2ccccc2F)CC1)c1ccccc1 (stereo not given) | -4.79% | 
CC(C)C(=O)NC(=S)Nc1ccccc1F | 3.5% | 
COc1ccc(-c2c(C)cc3oc(=O)cc(-c4ccccc4)c3c2C)cc1F | 19.1% | 
NC(=O)Nc1ccc(C(=O)OCC(=O)NC2CCCc3ccccc32)cc1 (stereo not given) | 3.15% | 
Cn1c(CNC(=O)c2ccco2)nnc1SCC(=O)N1CCN(c2ccccc2)CC1 | -13.3% | 
Cc1cccc(NC(=O)c2ccc(S(=O)(=O)N(C)c3ccccc3)cc2)n1 |  | 23.1 µM (active)
Cc1nn(-c2ccccc2)c(C)c1NC(=O)COC(=O)c1cc(Cl)ccc1O | 11.5% | 
Cc1ccc(S(=O)(=O)NCC(=O)N2CCN(c3ccccn3)CC2)cc1 | -7.21% | 

SMILES | activity change, negative = inhibition | Potency
Cc1ccc(S(=O)(=O)Nc2ccc(F)c(S(=O)(=O)N3CCOCC3)c2)cc1 | -19.8% | 
CCOc1ccc(NC(=O)CSc2nc3ccccc3c(=O)n2Cc2cccs2)cc1 | 21% | 
O=C(CCN1C(=O)[C@@H]2Cc3ccccc3CN2C1=O)NCCc1ccccc1 | -2.64% | 
Cc1cc(OCC(=O)NCC(O)c2ccccc2)c2c(C)c(C)c(=O)oc2c1 (stereo not given) | 3.77% | 
O=C(NCCc1ccco1)C(=O)NCCC1CCCCN1S(=O)(=O)c1ccccc1 (stereo not given) | -2.12% | 
CCN(C(=O)COC(=O)CCC(=O)c1cccs1)C1CCCCC1 | 0% | 
O=C1/C(=C\c2cccnc2)CN(Cc2ccccc2)C/C1=C\c1cccnc1 |  | 3.66 µM (active)
COc1ccc(CCNc2ncnc3nc[nH]c23)cc1OC |  | 14.6 µM (active)
Cn1nc(-c2ccc(Cl)cc2)c2cc(C(=O)NCc3ccco3)sc21 |  | 25.9 µM (active)
O=C(Nc1ccc(C(F)(F)F)cc1)c1cccc(-n2cnnn2)c1 | -22.7% | 
CC(=O)c1c(C)[nH]c(C(=O)COC(=O)CCOc2ccc(C)cc2)c1C | 12.8% | 
Brc1ccc(CN2CC[C@H]3C=CCc4cccc(c43)C2)cc1 | -13.4% | 
COc1cccc(CNc2ncc(-c3ccccc3)n2C)c1 | -18.4% | 
CC1(C)Cc2c(sc(NC(=O)C(=O)NCC3CCCO3)c2C(=O)O)CO1 (stereo not given) | 24.4% | 
O=C(CSc1nc2ccccc2s1)Nc1ccc(C(=O)O)cc1 | 6.52% | 
CCc1c(C)nc2c(-c3ccccc3)c(C)nn2c1Nc1ccc(NC(C)=O)cc1 |  | 16.4 µM (active)
Cc1nn(-c2ccccc2)c(C)c1NC(=O)CCl | -3.28% | 
Cc1ccc(CSCC(=O)N(C)CC(=O)Nc2ccc(C)cc2)cc1 | -21.2% | 
Cc1noc(C)c1CSCC(=O)N(CCC(C)C)c1c(N)n(Cc2ccccc2)c(=O)[nH]c1=O | 3.47% | 
CCCn1nc(C(=O)NNC(=O)CCOc2ccccc2OCC)c2ccccc2c1=O | -22.5% | 
CCN(CC)P(=O)(Nc1ccc(SC(F)F)cc1)c1ccc(N(C)C)cc1NC(=O)c1ccco1 (stereo not given) |  | 7.3 µM (active)
COc1ccc(C2=NS(=O)(=O)N(C)C(C(=O)NC(C)c3ccccc3)=C2)cc1 (stereo not given) | -10.1% | 
CC(=O)Nc1ccc(S(=O)(=O)Nc2nc(-c3ccc(C(C)(C)C)cc3)cs2)cc1 | 14% | 
